Measured values taken from PubChem BioAssay (NCI).
Compounds without any hit were thinned out: in the full panel of roughly 83,000, 20% have a hit.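 The endpoint reported here, percent growth, reads 100 for growth as untreated, 0 for no net growth and -100 for all cells dead.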 Active and inactive are the calls of the source. Rule for the calls: active = growth percent below 10; inactive = the rest.

Tests used:
Assay in all cases: NCI-60 one-dose screen, 48 h (100 = growth as untreated, 0 = no growth, -100 = all killed)
Settings in all cases: 10 µM unless noted
SR leukemia = system: SR leukemia
RPMI-8226 leukemia = system: RPMI-8226 leukemia
OVCAR-8 ovarian = system: OVCAR-8 ovarian
OVCAR-5 ovarian = system: OVCAR-5 ovarian
OVCAR-4 ovarian = system: OVCAR-4 ovarian
SK-OV-3 ovarian = system: SK-OV-3 ovarian
IGROV1 ovarian = system: IGROV1 ovarian
OVCAR-3 ovarian = system: OVCAR-3 ovarian
HS 578T breast = system: HS 578T breast
NCI/ADR-RES ovarian = system: NCI/ADR-RES ovarian
T-47D breast = system: T-47D breast
BT-549 breast = system: BT-549 breast
MDA-MB-435 melanoma = system: MDA-MB-435 melanoma
SW-620 colon = system: SW-620 colon
MCF7 breast = system: MCF7 breast
HCT-116 colon = system: HCT-116 colon
HCC-2998 colon = system: HCC-2998 colon
KM12 colon = system: KM12 colon

Measured: growth

Oc1c(Br)cc(Br)c2ccc(Cn3cc(-c4ccc(C(F)(F)F)cc4)nn3)nc12
active: SR leukemia -22.9% | RPMI-8226 leukemia -1.77% | OVCAR-3 ovarian -7.84% | SW-620 colon -16.3% | HCT-116 colon -0.0235%
inactive: OVCAR-8 ovarian 59.5% | OVCAR-5 ovarian 89% | OVCAR-4 ovarian 54% | SK-OV-3 ovarian 110% | IGROV1 ovarian 79.6% | HS 578T breast 101% | NCI/ADR-RES ovarian 105% | T-47D breast 46.2% | BT-549 breast 72.6% | MDA-MB-435 melanoma 48.2% | MCF7 breast 27.9% | HCC-2998 colon 117% | KM12 colon 104%

CC(=O)Oc1ccc(N2C(=O)C(Cl)=C(Nc3cccc(C(F)(F)F)c3)C2=O)cc1
inactive: SR leukemia 80.4% | RPMI-8226 leukemia 77.6% | OVCAR-8 ovarian 97.9% | OVCAR-5 ovarian 91.5% | OVCAR-4 ovarian 110% | SK-OV-3 ovarian 87.9% | IGROV1 ovarian 97.1% | OVCAR-3 ovarian 91.9% | HS 578T breast 107% | NCI/ADR-RES ovarian 97.5% | T-47D breast 86.6% | BT-549 breast 85.8% | MDA-MB-435 melanoma 97.5% | SW-620 colon 99.1% | MCF7 breast 92.8% | HCT-116 colon 91% | HCC-2998 colon 104% | KM12 colon 96.3%

CN1C(=O)/C(=C\c2c(Cl)cccc2Cl)c2ccccc21
inactive: SR leukemia 34.3% | RPMI-8226 leukemia 84.2% | OVCAR-8 ovarian 94.1% | OVCAR-5 ovarian 98.6% | OVCAR-4 ovarian 87.9% | SK-OV-3 ovarian 99.2% | IGROV1 ovarian 92.1% | OVCAR-3 ovarian 95.4% | HS 578T breast 81.7% | NCI/ADR-RES ovarian 80.1% | T-47D breast 90.3% | BT-549 breast 98.7% | SW-620 colon 66.3% | MCF7 breast 68.7% | HCT-116 colon 91.9% | HCC-2998 colon 80.4% | KM12 colon 62.3%
active: MDA-MB-435 melanoma 7.16%

c1csc(-c2ccc(CNc3c4ccccc4nc4ccccc34)cc2)c1
inactive: OVCAR-8 ovarian 55.6% | OVCAR-5 ovarian 67.1% | OVCAR-4 ovarian 15.3% | SK-OV-3 ovarian 65% | IGROV1 ovarian 10% | HS 578T breast 60.6% | NCI/ADR-RES ovarian 11.2% | T-47D breast 71.9% | BT-549 breast 33.7% | KM12 colon 26.3%
active: SR leukemia -43.7% | RPMI-8226 leukemia -44.4% | OVCAR-3 ovarian 9.5% | MDA-MB-435 melanoma -83.4% | SW-620 colon -72.2% | MCF7 breast -63% | HCT-116 colon -82.6% | HCC-2998 colon -87.2%

CCOC(=O)C1=C(c2ccccc2)N=C2SC=C(c3ccc(Cl)cc3)N2C1c1ccc(Cl)cc1 (stereo not drawn)
inactive: SR leukemia 75.7% | RPMI-8226 leukemia 65.9% | OVCAR-8 ovarian 78.6% | OVCAR-5 ovarian 96.9% | OVCAR-4 ovarian 48.7% | SK-OV-3 ovarian 86.5% | IGROV1 ovarian 72.3% | OVCAR-3 ovarian 65.8% | HS 578T breast 85.2% | NCI/ADR-RES ovarian 92.3% | T-47D breast 52.4% | BT-549 breast 87.5% | MDA-MB-435 melanoma 93.2% | SW-620 colon 81.8% | MCF7 breast 69.5% | HCT-116 colon 63% | HCC-2998 colon 86.2% | KM12 colon 72.5%

CCOC(=O)C1=C(c2ccccc2)N=C2SC=C(c3ccc(Cl)cc3)N2C1c1ccc(Br)cc1 (stereo not drawn)
inactive: SR leukemia 74.2% | RPMI-8226 leukemia 61.8% | OVCAR-8 ovarian 80.3% | OVCAR-5 ovarian 94.9% | OVCAR-4 ovarian 50.5% | SK-OV-3 ovarian 82.5% | IGROV1 ovarian 74.5% | OVCAR-3 ovarian 67.4% | HS 578T breast 77.9% | NCI/ADR-RES ovarian 83% | T-47D breast 52.2% | BT-549 breast 84.3% | MDA-MB-435 melanoma 94.3% | SW-620 colon 78.9% | MCF7 breast 75.2% | HCT-116 colon 64.9% | HCC-2998 colon 90.5% | KM12 colon 78.1%

Cc1cc(C(=O)Nc2ncc(Cc3cccc(C(F)(F)F)c3)s2)c2ccccc2n1
active: SR leukemia 9.35% | HS 578T breast -0.594% | MDA-MB-435 melanoma -27.3%
inactive: RPMI-8226 leukemia 33.9% | OVCAR-8 ovarian 43.4% | OVCAR-5 ovarian 47.7% | OVCAR-4 ovarian 42.4% | SK-OV-3 ovarian 36% | IGROV1 ovarian 31.5% | OVCAR-3 ovarian 13.3% | NCI/ADR-RES ovarian 16.4% | T-47D breast 12.1% | BT-549 breast 34.7% | SW-620 colon 17.3% | MCF7 breast 10.2% | HCT-116 colon 18% | HCC-2998 colon 25.6% | KM12 colon 15.5%

N#Cc1ccc(O)c(C2=NCC(c3ccccc3)O2)c1 (stereo not drawn)
inactive: SR leukemia 38% | RPMI-8226 leukemia 33.3% | OVCAR-8 ovarian 19.6% | OVCAR-5 ovarian 84% | SK-OV-3 ovarian 45.3% | IGROV1 ovarian 33.1% | HS 578T breast 77.2% | BT-549 breast 31.9% | MDA-MB-435 melanoma 57.8% | SW-620 colon 28.6% | MCF7 breast 25.3% | HCT-116 colon 17.5% | HCC-2998 colon 47.8% | KM12 colon 37.2%
active: OVCAR-4 ovarian 9.62% | OVCAR-3 ovarian 7.61% | NCI/ADR-RES ovarian 1.45% | T-47D breast -5.7%

O=C(N(c1ccccc1)c1ccccc1)n1cc(I)c2nc(Cl)nc(Cl)c21
active: RPMI-8226 leukemia 0.0387%
inactive: SR leukemia 18.9% | OVCAR-8 ovarian 22.6% | OVCAR-5 ovarian 63.7% | OVCAR-4 ovarian 68.4% | SK-OV-3 ovarian 60.9% | IGROV1 ovarian 61.8% | OVCAR-3 ovarian 25.8% | HS 578T breast 39.1% | NCI/ADR-RES ovarian 42.4% | T-47D breast 61.2% | BT-549 breast 47.4% | MDA-MB-435 melanoma 37.4% | SW-620 colon 26% | MCF7 breast 25.5% | HCT-116 colon 25.7% | HCC-2998 colon 93.3% | KM12 colon 44.1%

COC(=O)/C=C1/SC(=Nc2ccc(C(F)(F)F)cc2)N(CCc2c[nH]c3ccc(O)cc23)C1=O
inactive: OVCAR-8 ovarian 13.9% | NCI/ADR-RES ovarian 21% | T-47D breast 17.3% | MDA-MB-435 melanoma 24% | MCF7 breast 12.5% | KM12 colon 18.3%
active: SR leukemia -35.5% | RPMI-8226 leukemia -50.3% | OVCAR-5 ovarian -25.9% | OVCAR-4 ovarian -45.6% | SK-OV-3 ovarian -5.47% | IGROV1 ovarian -54.2% | OVCAR-3 ovarian -31.1% | HS 578T breast 7.87% | BT-549 breast -32.7% | SW-620 colon 3.9% | HCT-116 colon -71.9% | HCC-2998 colon -61.4%

COc1ccc(-c2ccc(-c3ccc(C(=N)N)cc3)s2)cc1Cl
active: SR leukemia -7.28% | RPMI-8226 leukemia -34.4% | OVCAR-8 ovarian -18.2% | OVCAR-4 ovarian -42% | IGROV1 ovarian -87.5% | OVCAR-3 ovarian -88% | MDA-MB-435 melanoma -65.2% | SW-620 colon -71.9% | MCF7 breast -65.5% | HCT-116 colon -52.8% | HCC-2998 colon -37.8% | KM12 colon -73.2%
inactive: OVCAR-5 ovarian 14.2% | SK-OV-3 ovarian 93% | HS 578T breast 44.9% | NCI/ADR-RES ovarian 78% | T-47D breast 42.6% | BT-549 breast 93.7%

Nc1ncnc2c1c(-c1cccc(Cl)c1)nn2CC(=O)N1CCOCC1
inactive: SR leukemia 116% | RPMI-8226 leukemia 108% | OVCAR-8 ovarian 102% | OVCAR-5 ovarian 101% | OVCAR-4 ovarian 96.6% | SK-OV-3 ovarian 109% | IGROV1 ovarian 99.2% | OVCAR-3 ovarian 106% | HS 578T breast 103% | NCI/ADR-RES ovarian 103% | T-47D breast 105% | BT-549 breast 97.2% | MDA-MB-435 melanoma 104% | SW-620 colon 106% | MCF7 breast 94.9% | HCT-116 colon 101% | HCC-2998 colon 110% | KM12 colon 102%

N#Cc1c(-c2ccc(Cl)cc2)c(C#N)c2c(C#N)c(N)nn2c1N
inactive: SR leukemia 69.5% | RPMI-8226 leukemia 73.9% | OVCAR-8 ovarian 88% | OVCAR-5 ovarian 86.9% | OVCAR-4 ovarian 82.4% | SK-OV-3 ovarian 70.5% | IGROV1 ovarian 74.1% | OVCAR-3 ovarian 93.8% | HS 578T breast 79.4% | NCI/ADR-RES ovarian 96.3% | T-47D breast 57% | BT-549 breast 75.5% | MDA-MB-435 melanoma 95.4% | SW-620 colon 94.7% | MCF7 breast 81.3% | HCT-116 colon 96.1% | HCC-2998 colon 102% | KM12 colon 92.9%

C=CCc1c(O)c(C(=O)/C=C/c2ccccc2)c(OC)c2ccoc12
inactive: SR leukemia 20.6% | OVCAR-8 ovarian 29.6% | OVCAR-5 ovarian 90.5% | OVCAR-4 ovarian 49.1% | SK-OV-3 ovarian 74.4% | IGROV1 ovarian 54.7% | OVCAR-3 ovarian 13.7% | HS 578T breast 66.1% | NCI/ADR-RES ovarian 21% | T-47D breast 41.3% | BT-549 breast 34.3% | MDA-MB-435 melanoma 26.4% | SW-620 colon 39.9% | MCF7 breast 16.1% | HCT-116 colon 22.9% | HCC-2998 colon 50.4% | KM12 colon 45.2%
active: RPMI-8226 leukemia 6.17%

CC1CCN(S(=O)(=O)c2ccc(S(=O)(=O)N3CCCC(c4nc5c(nnn5Cc5cccc(Cl)c5)c(=O)[nH]4)C3)cc2)CC1 (stereo not drawn)
inactive: SR leukemia 10.5% | RPMI-8226 leukemia 19.9% | OVCAR-8 ovarian 61.5% | OVCAR-5 ovarian 97.1% | OVCAR-4 ovarian 64.5% | SK-OV-3 ovarian 72.9% | IGROV1 ovarian 60% | OVCAR-3 ovarian 34.3% | HS 578T breast 33.1% | NCI/ADR-RES ovarian 88.6% | T-47D breast 50.3% | BT-549 breast 67.9% | SW-620 colon 33.4% | MCF7 breast 23.3% | HCT-116 colon 15.1% | HCC-2998 colon 70.8% | KM12 colon 39.3%
active: MDA-MB-435 melanoma -30.9%

O=C1NC2(Nc3ccccc31)C(=O)Nc1c(Cl)cc(Cl)cc12 (stereo not drawn)
inactive: SR leukemia 93.2% | RPMI-8226 leukemia 105% | OVCAR-8 ovarian 102% | OVCAR-5 ovarian 115% | OVCAR-4 ovarian 98.9% | SK-OV-3 ovarian 107% | IGROV1 ovarian 91.5% | OVCAR-3 ovarian 118% | HS 578T breast 100% | NCI/ADR-RES ovarian 108% | T-47D breast 87.9% | BT-549 breast 99.3% | MDA-MB-435 melanoma 103% | SW-620 colon 100% | MCF7 breast 88.9% | HCT-116 colon 98.6% | HCC-2998 colon 104% | KM12 colon 100%
